TEAD-YAP inh: TEAD-YAP interaction inhibition. HEK-TIYL cells, TEAD-Gal4/YAP UAS-luciferase luminescence. inhibition, % at 9.12 µM. actives 1.4% (n = 640,000). AID 1259422; in the data active = inhibition above about 32%;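 note: 0% = median of test compound wells and 100% = reference inhibitor wells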
FBW7 act: human FBW7 E3 ligase activation, primary screen; AlphaScreen FBW7–phospho-cyclin E peptide binding, activator screen; AID 1259310; actives 0.13% (n = 650,000); normalized activity (activation), % at 26.1 µM; Q969H0; in the data active = normalized activity above about 1.9%;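 note: purified mutant Fbw7 with reduced substrate affinity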
MITF primary: blocks human microphthalmia-associated transcription factor | O75030 | AlphaScreen MITF homodimerization, bead proximity signal | inhibition, % at 2.6 µM | actives 0.91% (n = 650,000) | AID 1259374; in the data active = inhibition above about 50%;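 note: 0% = vehicle wells with protein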
Target sequence (O75030 whole entry, looked up): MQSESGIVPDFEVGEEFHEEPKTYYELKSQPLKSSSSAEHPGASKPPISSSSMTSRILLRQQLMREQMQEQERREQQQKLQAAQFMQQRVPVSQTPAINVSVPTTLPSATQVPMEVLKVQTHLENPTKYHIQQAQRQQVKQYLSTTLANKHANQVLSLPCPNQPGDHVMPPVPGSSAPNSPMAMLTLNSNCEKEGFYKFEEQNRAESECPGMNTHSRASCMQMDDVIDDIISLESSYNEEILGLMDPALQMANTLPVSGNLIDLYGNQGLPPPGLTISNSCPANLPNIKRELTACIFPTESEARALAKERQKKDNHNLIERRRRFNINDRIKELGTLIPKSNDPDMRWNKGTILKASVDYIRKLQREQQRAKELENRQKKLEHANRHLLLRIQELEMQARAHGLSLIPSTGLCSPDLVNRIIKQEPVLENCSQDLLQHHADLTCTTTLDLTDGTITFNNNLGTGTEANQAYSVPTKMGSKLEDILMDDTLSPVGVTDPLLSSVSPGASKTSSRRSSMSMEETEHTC
GPR151 ag: human GPR151 activation | Q8TDV0 | PathHunter beta-arrestin GPR151 cells, luminescence | activation, % at 11.2 µM | actives 1% (n = 650,000); in the data active = activation above about 4.9%;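 note: 0% = median of compound wells and 100% = cells with positive control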
GPR151 conf act: human GPR151 activation, confirmation screen; 6,700 tested, under 10 active; GPR151 PathHunter beta-arrestin cells, luminescence, 90 min; % of EA-reagent control over plate median; shares compounds with GPR151 ag; activation, % at 11.2 µM; AID 1508609;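 active = mean percent activation across replicates above the confirmation screen cutoff of 4.91%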
GPR119 counter: activates human GPR119 in a GPR151 counter-screen; shares compounds with GPR151 ag; GPR119 PathHunter beta-arrestin cells, luminescence, 90 min; 0 = compound-well median, 100 = enzyme-acceptor control; activation, % at 11.2 µM; actives 0.3% (n = 6,700);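 active = mean percent activation in the counterscreen above 29.09%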;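 note: counterscreen on off-target GPR119 to flag nonselective hits from the GPR151 activator screen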
Starred values were filed as active, the others as inactive; x = no result shown; ! = a repeat was not active. Sampled rows, rich in hits. Any-hit rate of the full collection: about 3.5%.

SMILES	TEAD-YAP inh	FBW7 act	MITF primary	GPR151 ag	GPR151 conf act	GPR119 counter
O=C(CSCc1ccc(Cl)cc1)N1CCCC1	-23	0	-3	-3	x	x
S=C(Nc1ccc2c(c1)OCO2)N1CCN(c2ncccn2)CC1	-5	0	3	6.6*	0	-7
Clc1ccc(C2C3=C(Nc4ncnn42)c2ccccc2CCC3)cc1 (stereo not given)	-6	0	-3	6.0*	0	4
COc1cc(OCC(=O)O)cc(OC)c1OC	0	0	14	3	x	x
CCOC(=O)N1CCC(Nc2nncc(-c3ccc(OC)cc3)n2)CC1	11	0	-3	10*	0	1
CCOC(=O)C1CCCN(c2ncnc3scc(-c4ccccc4)c23)C1 (stereo not given)	-19	0	4	1	x	x
N#CC1=C(N)Oc2cc(N)ccc2C1c1cccc(Cl)c1 (stereo not given)	1	0	6	-1	x	x
Clc1cc2c(cc1CN1CCC(c3[nH]ncc3-c3ccncc3)CC1)OCO2	2	1	14	0	x	x
O=C(N/N=C/c1ccc(Br)cc1)c1ccc[n+]([O-])c1	2	0	14	-2	x	x
O=C(O)CCC(=O)NCCCn1ccnc1	-1	0	5	0	x	x
COc1ccc(Cl)cc1NC(=O)CSc1nc(=O)n2ccccc2n1	3	0	5	5.7*	0	-15
CCOc1ccc2c(-c3cc4cc(Br)ccc4oc3=O)cc(=O)oc2c1	-3	0	-3	7.9*	0	-12
Cc1c(C(=O)Nc2ccccn2)sc2ncnc(N3CCOCC3)c12	3	0	-4	-1	x	x
Cn1c(SCC(N)=O)nnc1-c1ccc2c(c1)OCO2	8	0	-2	9.6*	1	9
CCc1ccc(OCC(=O)Nc2ccc(C(C)=O)cc2)cc1	-4	0	-12	0	x	x
CCOc1cc(/C=N/N=C2/NC(=O)CS2)cc(Cl)c1O	-9	0	5	7.1*	1	2
O=C(Nc1ccccc1C(=O)O)c1ccc(N2C(=O)c3ccc(Oc4ccc([N+](=O)[O-])cc4)cc3C2=O)cc1	-5	0	-5	-1	x	x
CCOc1cc(/C=C2/C(=O)N(CC)C(=S)N2C)cc(I)c1OC	5	1	17	-2	x	x
CCN(CC)C(=O)c1sc(NC(=O)c2ccc(F)cc2)c(C(=O)OC)c1C	1	0	-8	5.1*	0	-8
CCOC(=O)c1c(C)[nH]c(NC(=O)Nc2ccc(OCC)cc2)c1C	3	0	-6	6.0*	1	4
COc1ccc2ccccc2c1CN1CCN(C(=O)c2cccnc2)CC1	0	0	50	-1	x	x
COc1ccc(OC)c(NC2=C(Cl)C(=O)N(Cc3ccccc3)C2=O)c1	9	0	26	-2	x	x
O=C(/C=C/c1ccc(-c2ccc(Br)cc2)o1)N1CCOCC1	-45	0	0	5.4*	0	-4
COc1ccc(/C=N\NC(=O)c2cnccn2)cc1OCc1ccccc1	5	0	12	5.8*	0	17
CCC(=O)c1ccc(Oc2ccc([N+](=O)[O-])cc2C#N)cc1	4	0	4	1	x	x
SMILES	TEAD-YAP inh	FBW7 act	MITF primary	GPR151 ag	GPR151 conf act	GPR119 counter
COc1ccc(S(=O)(=O)Nc2ccc(-c3cn4ccsc4n3)cc2)cc1C	7	0	6	13*	1	9
Cc1nc(N/N=C/c2ccc(O)cc2O)cc(-c2ccccc2)n1	10	0	7	0	x	x
CCn1c(SCC(=O)c2ccccc2)nnc1C(C)C	-15	0	-9	13*	1	9
CCOc1ccc(NC(=O)c2ccc(F)c(S(=O)(=O)N3CCN(c4cccc(C)c4C)CC3)c2)cc1	14	0	0	1	x	x
CCOC(=O)N1CCN(c2c(NC3CCCCCCC3)c(=O)c2=O)CC1	2	0	3	3	x	x
Nc1c(C(=O)Nc2ccc3c(c2)OCCO3)sc2nc(-c3cccs3)ccc12	11	0	-6	6.3*	-1	-2
CSc1ncc(CN2CCN(CC(C)(C)C)C(CCO)C2)cn1 (stereo not given)	1	0	-2	5.8*	0	2
CSc1ncc(CN2CCCC(N3CCN(c4ccccc4)CC3)C2)cn1 (stereo not given)	-2	0	12	8.8*	-1	-6
COc1cc(NC(=S)N2CCC(C(N)=O)CC2)cc(OC)c1	5	0	-12	7.5*	0	-10
CC(=O)OC[C@H]1O[C@@H](n2ccc(=O)[nH]c2=S)C(OC(C)=O)C1OC(C)=O (stereo not given in full)	-1	0	-6	5.9*	0	-10
CCCCNc1c(N2CCCC(C(=O)OCC)C2)c(=O)c1=O (stereo not given)	-1	0	1	5.1*	3	6
C=CCNC(=O)c1ccc2c(=O)n(CCC)c(=S)[nH]c2c1	6	0	-10	1	x	x
COc1cc(OC)c(C2SCCN2S(=O)(=O)c2ccc(C)cc2)cc1OC (stereo not given)	-2	0	7	-1	x	x
O=C(NCCNCc1ccco1)c1ccccc1	0	1	29	1	x	x
O=C1NC(=O)C(=Cc2ccc(Sc3nc4ccccc4s3)o2)C(=O)N1	-13	0	-2	1	x	x
Cc1cccc(NC(=O)Nc2cnn(-c3cccc(C(=O)Nc4cc(C)c(C)c(C)c4)c3)c2)c1	-4	0	-9	1	x	x
CCOC(=O)N1CCC(N(CCN(C)C)C(=S)Nc2cc(C)cc(C)c2)CC1	-10	0	-2	7.7*	0	4
COc1ccccc1CNC1CCCN(c2nc(C)c3cc(F)ccc3n2)CC1 (stereo not given)	-1	0	7	5.4*	0	14
Cc1ccc(-c2[nH]ncc2CN(C)Cc2c(C)n[nH]c2C)cc1C	7	0	1	-2	x	x
COc1ccc(/C=C/C(=O)Nc2nc3c(s2)C(=O)CC(C)(C)C3)cc1	0	0	6	5.4*	0	1
CCOC(=O)c1c(C)c(-c2ccccc2)n(CC(=O)N2CCN(CC)CC2)c1C	12	1	11	1	x	x
COc1ccc(C2CNCC2c2nc3ccc(-c4cn[nH]c4)cc3[nH]2)cc1 (stereo not given)	2	0	-20	6.0*	0	-4

Screening data (PubChem BioAssay)
